We go through 15 compounds from PubChem BioAssay (NCI).

The panel holds about 83,000 compounds, 20% with a hit somewhere; the sample as a whole holds those more often.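 Assay: single dose, 48 h. Readout: percent growth (0 = no net growth; negative = cell death). Active: <10.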 The source made the active and inactive calls.

The subject of this assay is MDA-MB-468 breast. In words: NCI-60 one-dose screen, 48 h (100 = growth as untreated, 0 = no growth, -100 = all killed). To be noted: 10 µM unless noted.
In the case of `COc1ccc(-n2ncn(CCCCCCn3cnn(-c4ccc(OC)cc4)c3=O)c2=O)cc1`, the growth is 84.8% (inactive).
Consider `Nc1ccc(-c2nnc(SCc3ccc(O)c4ncccc34)o2)cc1`, for which the growth is -20.7% (active).
As for `COc1cc(-c2n/c(=C\c3c(O)[nH]c4ccccc34)cc3c2=Nc2ccccc2-3)cc(OC)c1OC`, the figure is 5.24% (active); as for `CC1(C)c2ccccc2C(=O)C1(Br)Cc1ccccc1` (stereo not given), 45.6% (inactive).
Turning to `O=C1Nc2ccccc2/C1=C/C(=N/c1nnc(-c2ccccc2)s1)c1ccccc1`, the growth is 56% (inactive).
Regarding `O=S(=O)(Nc1ccc(Br)c(Cl)c1)c1ccc(-c2cnc(C3CC3)o2)cc1`, the growth was -23.9% (active).
The figure for `CN1CCc2c(c3ccccc3c3ccccc23)C1` is 30.7% (inactive).
The figure for `CC1(C)O[C@H]2OC3CCC(=O)CC3(O)[C@H]2O1` (stereo not given in full) is 98.5% (inactive); for `CCN(CC)c1ccc(/C=N/NC(=O)c2ccc(NS(C)(=O)=O)cc2)cc1` it is 20.2% (inactive); for `O=C(C(=O)c1cc(Br)ccc1O)c1cc(Br)ccc1O` it is 29.5% (inactive).
`COc1ccc2nc(NC(=O)/C(=C/c3cc(OC)c(OC)c(OC)c3)c3ccc(OC)c(OC)c3)sc2c1`: the growth was 109% (inactive).
Consider `COc1cccc2c(N=NC(=O)c3ccc(S(N)(=O)=O)cc3)c(O)[nH]c12`, for which the growth was 101% (inactive).
As for `Cc1csc(NC(c2ccccc2)c2c(C)nc3ccccn23)n1` (stereo not given), the growth is 100% (inactive).
Regarding `Oc1cc(/C=C/c2nc(N3CCOCC3)c3cc(Cl)c(Cl)cc3n2)cc(O)c1O`, the growth is 85% (inactive).
`O=C(NNc1nc2cc(F)c(F)cc2n2c(CN3CC4CNCC4C3)ccc12)c1ncccn1` (stereo not given): the growth is -10.6% (active).
